Rows were chosen to be rich in hits. Some 2.2% of all compounds tested hit in one or more screens of this group.
aSyn rescue = alpha-synuclein toxicity inhibition in yeast; Yeast expressing alpha-synuclein, growth rescue, BacTiter-Glo, 24 h; Potency, µM (highest dose often 46.1 µM), for inactives: at the top dose growth rescue (activation), hits mostly activators; 370,000 compounds, 0.14% hits; AID 652106; also: % of control where 0% means no effect; nearly all actives have a fitted effect of over 65% in size
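Readout is rescue of growth in alpha-synuclein-expressing yeast, so inhibitors of toxicity appear as activators. Growth after 24 hr at 30 deg C in galactose medium is quantified by luminescence.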
Mito fusion yeast = mitochondrial division inhibition or fusion activation. Potency, µM (doses to about 46.1 µM), for the others: top-dose growth rescue (activation), usual class: activators. S. cerevisiae fusion-defective mutant growth rescue, CellTiterGlo 48 h. AID 485298. 320,000 compounds, 0.23% hits; also: % of control where 0% means no effect; nearly all actives have a fitted effect of over 45% in size
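Compounds are tested for their ability to restore growth of mitochondrial fusion-defective yeast strains at non-permissive 37C in YPEG medium over 48 hours. Viability is quantified by luciferase luminescence.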
Abeta yeast res = compounds reversing amyloid beta toxicity in yeast | yeast expressing A-beta42, growth rescue, OD600, 48 h; response scale: 0% DMSO, 100% iron-clioquinol control | Potency, µM (series often up to 46.1 µM), actives largely listed as activators | 410,000 compounds, 0.063% hits | AID 1347071; also: nearly all actives have a fitted effect of over 55% in size
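Growth rescue measured by 600 nm absorbance after 48 h yeast culture at 30 C with compound. Values normalized between DMSO and an equimolar ferric chloride plus clioquinol control.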
TDP43 rescue = inhibitors of TDP-43 toxicity in yeast; Potency, µM (titrated, usually from 46.1 µM), for the others: top-dose growth rescue (activation), hits mostly activators; TDP-43 expressing yeast growth rescue, BacTiter-Glo, 24 h; 410,000 compounds, 1.8% hits; AID 652104; also: % of control where 0% means no effect; nearly all actives have a fitted effect of over 50% in size
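Yeast cells expressing TDP-43 under galactose induction are exposed to compounds for 24 hr at 30 deg C. BacTiter-Glo luminescence measures growth, so protective compounds score as activators.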
FUS yeast rescue = suppressors of FUS proteinopathy in yeast; S. cerevisiae FUS-expressing, growth rescue, OD600, 24 h; Potency, µM (titrated, usually from 76.6 µM), hits mostly activators; 390,000 compounds, 0.24% hits; AID 1347120;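 also: plate controls were DMSO vehicle for no effect and reference control for full effect; nearly all actives have a fitted effect of over 55% in size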
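Yeast FUS proteinopathy model; galactose-induced FUS (2%), starting OD 0.005. Cpds in dilution series, 24hr, 30C, 99% humidity. Abs 600 nm growth. Pos ctrl CP55940 (top 92uM final); neg ctrl DMSO.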
* hit, by the source's call; i = inactive; ? = inconclusive; . = not tested or not shown; ! = a repeat was not active. Calls follow the shape of the dose curve; as a rule, active = well fitted curve in the direction sought with a large enough effect; inconclusive = small, poorly fitted or top-dose-only effect, or another doubt; inactive = no such curve, though single readings can be large; an effect the other way counts as inactive or inconclusive. Potency is read from the fitted curve at half-maximal effect.

SMILES | aSyn rescue | Mito fusion yeast | Abeta yeast res | TDP43 rescue | FUS yeast rescue
O=C(Nc1ccc(N2CCOCC2)cc1)C1CCN(C(=O)OCc2ccccc2)CC1 | -2.2% | 2.4% | i | 6.7% | i
CCOC(=O)c1c(NC(C)=O)c2c3c(sc2n1Cc1nc(-c2ccc(Cl)cc2)oc1C)CCCC3 | . | . | i | 11.9% | i
CCOC(=O)c1c(C)oc2ccc(N(C(=O)c3ccncc3)S(=O)(=O)c3ccc(F)cc3C)cc12 | . | . | i | 25.6% | ?
S=C(NCc1ccccn1)Nc1ccc(Br)cc1Cl | 3.4% | 8.5% | ? | 12.6µM* | i
O=C(NCc1ccco1)c1ccc2c(c1)N(Cc1ccccc1)C(=O)c1ccccc1S2 | . | . | i | 15.0% | 31.6µM*
O=C1CC(Sc2ccc(Cl)cc2)C(=O)N1c1ccc2c(c1)OCCO2 (stereo not given) | 26.0% | -3.1% | i | 11.2µM* | i
CC1CC(C)(C)N(C(=O)NC2CCCCC2)c2ccccc21 (stereo not given) | -8.0% | 0.4% | i | 14.1µM* | .
Cc1cccc(NC(=O)C2CCN(c3nnc(C)c4c(C)n(-c5ccccc5)nc34)CC2)c1C | . | . | i | -12.8% | i
Cc1csc(NC(=O)c2ccc(COc3cccc(Cl)c3)o2)n1 | . | . | . | . | i
O=C(C1CC1)n1cc(C(=S)N2CCOCC2)c2ccccc21 | -14.4% | -0.9% | i | 3.8% | i
COc1ccc(NS(=O)(=O)c2cccc(C(=O)N3CCN(S(=O)(=O)c4ccccc4)CC3)c2)cc1 | 1.5% | . | i | 2.8% | i
Cn1c2ccccc2c(=O)c2ccc(F)cc21 | 14.1µM* | 4.4% | i | -62.1% | i
Cc1ccc(OCC(=O)Nc2nc(-c3ccccn3)cs2)c(C)c1 | 22.4µM* | 0.3% | i | ? | i
O=C(NC1CCCC1)c1ccc2c(=O)n(Cc3ccccc3)c(SCc3ccccc3)nc2c1 | . | . | i | -0.4% | i
Cc1cc2cc3c(cc2nc1SCC(=O)N1CCCC1)OCCO3 | 3.4% | -0.3% | i | 17.8µM* | i
COc1cc2ccccc2cc1-c1nnc(COc2ccccc2)o1 | 6.1% | 10µM* | i | 25.1% | i
CC(C)(C)c1ccc(C(=O)NC(=S)NNC(=O)COc2ccccc2)cc1 | ? | -4.3% | i | 12.6µM* | i
O=C(COc1ccc(Cl)cc1Cl)NCc1ccco1 | 12.6% | 0.4% | i | 15.2% | i
CCCc1cc(N2CCN(c3ccccc3)CC2)n2cnnc2n1 | . | . | i | 20µM* | i
O=C(Nc1ccc(F)cc1)c1cccnc1NCCc1ccccc1 | -9.6% | 17.8µM* | i | 12.6µM* | i
O=C(COCc1cc(-c2ccc3c(c2)OCO3)on1)N1CCN(c2cccc(C(F)(F)F)c2)CC1 | 18.6% | 14.9% | i | 35.5µM*! | i
CO[C@H]1CN(C)C(=O)c2cc(NC(=O)c3cc(C)on3)ccc2OC[C@@H](C)N(C(=O)C2CC2)C[C@H]1C | -10.4% | . | i | 28.4% | i
Cc1ccc(S(=O)(=O)N2CCC(C)CC2)c([N+](=O)[O-])c1 | 14.1% | -1.1% | i | 17.8µM* | i
COc1ccc(Nc2cc(C)nc(-n3nc(C)cc3C)n2)cc1Cl | . | . | i | ? | i
O=S(=O)(CCSc1nc2ccccc2o1)c1nc2ccccc2s1 | -18.2% | -2.2% | i | 11.2µM* | i
SMILES | aSyn rescue | Mito fusion yeast | Abeta yeast res | TDP43 rescue | FUS yeast rescue
CC1CCc2nc(NC(=O)C3COc4ccccc4O3)sc2C1 (stereo not given) | -1.4% | ? | ? | 35.5µM* | i
CCCCn1c(CCC(=O)O)nc2cc(S(=O)(=O)N3CCCC3)ccc21 | 0.2% | . | i | 8.4% | .
OCc1ccccc1-c1ccc2nncn2c1 | ? | . | i | 35.5µM* | i
O=C(CSc1nc2ccccc2c(=O)n1-c1ccc(F)cc1F)NC1CCS(=O)(=O)C1 (stereo not given) | -2.6% | . | i | 4.5% | i
COc1ccc(S(=O)(=O)N2CCC(c3nnc(-c4ccccc4C)o3)CC2)c(OC)c1 | . | . | i | 0.0% | 31.6µM*
S=C1SCN(Cc2cccnc2)CN1Cc1ccccc1 | -9.9% | 7.3% | i | 25.1µM* | i
COc1cc(-c2noc(-c3cc(C)[nH]n3)n2)cc(OC)c1OC | . | . | i | 0.0% | i
